“And” between values parts separate entries of the source, which are not always exact repeats. Identical values can stand only once. The panel holds about 79,000 compounds, 15% with a hit somewhere; the sample as a whole holds those more often. Where a structure was tested more than once in an assay, its records may differ in their call. The source made the active and inactive calls. No stated cut-off is given here; in the data, active means growth inhibition above about 70%; inactive means the rest.
What was measured:
[1] = NCI Yeast Anticancer Drug Screen. Data for the rad52 strain (AID 147);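 further: 0% = growth of vehicle-treated control cultures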; conditions: S. cerevisiae rad52 mutant growth inhibition, stronger effect = higher value
Method in brief: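 Compounds are applied to a genetically defined yeast strain lacking normal DNA damage repair, and inhibition of growth is expressed relative to cultures given vehicle only.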

[2] = NCI Yeast Anticancer Drug Screen. Data for the wt1 strain (AID 149);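 further: 0% = growth of vehicle-treated wt1 cultures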; conditions: S. cerevisiae wt1 strain (SPY 50644) growth inhibition, stronger effect = higher value
Method in brief: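 wt1 strain grown with compound or vehicle; inhibition taken from the growth difference.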

[3] = NCI Yeast Anticancer Drug Screen. Data for the rad50EPP+ strain (AID 151);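 further: 0% = growth of vehicle-treated control cultures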; conditions: S. cerevisiae rad50 mutant strain, stronger effect = higher value
Method in brief: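 Compounds were applied to the rad50EPP+ yeast strain, which bears a defined DNA repair alteration, and growth inhibition was determined relative to vehicle-treated cultures.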

[4] = NCI Yeast Anticancer Drug Screen. Data for the mgt1 strain (AID 153); conditions: S. cerevisiae mgt1 mutant growth inhibition, stronger effect = higher value
Method in brief: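 Strain: mgt1 yeast, one of a set carrying defined DNA damage repair or cell cycle control alterations. Compound-treated growth compared with vehicle.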

[5] = NCI Yeast Anticancer Drug Screen. Data for the rad50 strain (AID 155);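 further: 0% = growth of vehicle-only cultures of the same strain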; conditions: S. cerevisiae rad50 strain growth inhibition, stronger effect = higher value
Method in brief: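 DNA repair mutant yeast, compound exposure, growth read-out; inhibition is taken relative to vehicle.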

[6] = NCI Yeast Anticancer Drug Screen. Data for the mec2-1 strain (AID 157); conditions: S. cerevisiae mec2-1 strain, stronger effect = higher value
Method in brief: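 Strain: mec2-1 (DNA repair/cell cycle alteration). Compound exposure, then growth measured; inhibition expressed relative to vehicle.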

[7] = NCI Yeast Anticancer Drug Screen. Data for the rad14 strain (AID 159);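 further: 0% = growth of vehicle-treated control cultures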; conditions: S. cerevisiae rad14 strain growth inhibition, stronger effect = higher value
Method in brief: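 DNA repair-defective yeast, compound-exposed; % growth inhibition derived by comparison with vehicle-treated controls.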

[8] = NCI Yeast Anticancer Drug Screen. Data for the sgs1 mgt1 strain (AID 161);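 further: 0% = growth of cultures given vehicle only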; conditions: S. cerevisiae sgs1 mgt1 strain, stronger effect = higher value
Method in brief: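 Read-out: growth inhibition vs vehicle controls. Cells: mutant yeast strain deficient in DNA damage repair.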

[9] = NCI Yeast Anticancer Drug Screen. Data for the CLN2oe strain (AID 163);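 further: 0% = growth of vehicle-only control cultures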; conditions: S. cerevisiae CLN2oe strain, stronger effect = higher value
Method in brief: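 Growth of a genetically modified yeast strain is measured after compound exposure and compared with cultures given vehicle alone.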

[10] = NCI Yeast Anticancer Drug Screen. Data for the cln2 rad14 strain (AID 165);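 further: 0% = growth equal to vehicle treated cultures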; conditions: S. cerevisiae cln2 rad14 strain, stronger effect = higher value
Method in brief: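 Compounds are applied to the cln2 rad14 yeast strain, and growth is then compared with that of vehicle-treated cultures to give inhibition.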

[11] = NCI Yeast Anticancer Drug Screen. Data for the bub3 strain (AID 167); conditions: S. cerevisiae bub3 mutant strain, stronger effect = higher value
Method in brief: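 In this screen, a yeast mutant lacking normal mitotic checkpoint function is challenged with compound. Relative growth versus vehicle gives the inhibition value.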

[12] = NCI Yeast Anticancer Drug Screen. Data for the wt2 strain (AID 169);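 further: 0% = growth of vehicle-treated yeast cultures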; conditions: S. cerevisiae wt2 strain growth inhibition, stronger effect = higher value
Method in brief: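 This strain belongs to a panel of yeast strains with defined genetic alterations in DNA damage repair or cell cycle control. Compounds are applied, and growth inhibition is measured against vehicle-treated cultures.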

[13] = NCI Yeast Anticancer Drug Screen. Data for the mlh1 strain (AID 171);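 further: 0% = growth of vehicle-treated control cultures of the same strain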; conditions: S. cerevisiae mlh1 strain growth inhibition, stronger effect = higher value
Method in brief: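 Growth of the mutant yeast strain after compound exposure, expressed as inhibition relative to vehicle-only controls.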

[14] = NCI Yeast Anticancer Drug Screen. Data for the sgs1 strain (AID 173);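 further: 0% = growth of vehicle-only control cultures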; conditions: S. cerevisiae sgs1 mutant, stronger effect = higher value
Method in brief: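 Growth of a yeast strain bearing a defined genetic alteration is measured after compound treatment. Inhibition is expressed relative to vehicle-only controls.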

[15] = NCI Yeast Anticancer Drug Screen. Data for the mlh1 rad18 strain (AID 175); conditions: S. cerevisiae mlh1 rad18 strain growth inhibition, stronger effect = higher value
Method in brief: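 Read-out is yeast growth inhibition, calculated against vehicle-only controls. The compound was applied to a strain engineered with DNA damage repair alterations.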

[16] = NCI Yeast Anticancer Drug Screen. Data for the rad18 strain (AID 177); conditions: S. cerevisiae rad18 mutant growth inhibition, stronger effect = higher value
Method in brief: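 Growth of the mutant yeast strain after compound exposure, normalised to vehicle-only cultures.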

[17] = at 5.0 µM (retest, dose inferred, filed as 0.5)
[18] = at 50.0 µM (retest, dose inferred, filed as 5.0)

Measured: growth inhibition

O=C1Nc2ccccc2/C1=C/c1ccccc1
15.8% (inactive) and 98% (active): [11]; at 50.0 µM
66.6% (inactive) and 97.2% (active): [6]; at 50.0 µM
-40.7% (inactive) and 70.8% (active): [10]; at 50.0 µM
inactive: [1]; at 1.2 µM -2% | [1]; at 3.7 µM -1% | [1]; at 11.0 µM 7% | [1]; at 33.0 µM 37% | [2]; at 1.2 µM -1% | [2]; at 3.7 µM -2% | [2]; at 11.0 µM 0% | [2]; at 33.0 µM 6% | [2]; at 100.0 µM 34% | [3]; at 1.2 µM 0% | [3]; at 3.7 µM 1% | [3]; at 11.0 µM 10% | [3]; at 33.0 µM 35% | [3]; at 100.0 µM 53% | [4]; at 1.2 µM -6% | [4]; at 3.7 µM -22% | [4]; at 11.0 µM -8% | [4]; at 33.0 µM 17% | [5]; at 1.2 µM -3% | [5]; at 3.7 µM 1% | [5]; [17] -113% and -24% | [5]; at 11.0 µM 3% | [5]; at 33.0 µM 39% | [5]; [18] -9% and 10% | [6]; at 1.2 µM -3% | [6]; at 3.7 µM -5% | [6]; [17] -53% and -11% | [6]; at 11.0 µM -8% | [6]; at 33.0 µM 4% | [6]; [18] -56% and 30% | [6]; at 100.0 µM 51% | [7]; at 1.2 µM -4% | [7]; at 3.7 µM 6% | [7]; at 11.0 µM -2% | [7]; at 33.0 µM 14% | [8]; [17] -69% and -10% | [8]; [18] -52% and 29% | [9]; at 1.2 µM -9% | [9]; at 3.7 µM -9% | [9]; at 11.0 µM -12% | [9]; at 33.0 µM -1% | [9]; at 100.0 µM 17% | [10]; [17] -67% and -49% | [10]; [18] -83% and -8% | [11]; at 1.2 µM -9% | [11]; at 3.7 µM -14% | [11]; [17] -46% and -21% | [11]; at 11.0 µM -5% | [11]; at 33.0 µM 9% | [11]; [18] -62% and 22% | [11]; at 100.0 µM 51% | [12]; at 1.2 µM -3% | [12]; at 3.7 µM -3% | [12]; at 11.0 µM 2% | [12]; at 33.0 µM 35% | [13]; at 1.2 µM -5% | [13]; at 3.7 µM 10% | [13]; at 11.0 µM -5% | [13]; at 33.0 µM 30% | [14]; at 1.2 µM 0% | [14]; at 3.7 µM 2% | [14]; at 11.0 µM 10% | [14]; at 33.0 µM 47% | [15]; [17] -122% and -22% | [15]; [18] -79% and 51% | [16]; at 1.2 µM 0% | [16]; at 3.7 µM -1% | [16]; at 11.0 µM 8% | [16]; at 33.0 µM 52%
63.5% (inactive) and 96.8% (active): [15]; at 50.0 µM
57.1% (inactive) and 96.2% (active): [8]; at 50.0 µM
active: [1]; at 100.0 µM 80% | [4]; at 100.0 µM 71% | [5]; at 50.0 µM 81.6% and 98% | [5]; at 100.0 µM 82% | [7]; at 100.0 µM 73% | [12]; at 100.0 µM 88% | [13]; at 100.0 µM 81% | [14]; at 100.0 µM 84% | [16]; at 100.0 µM 86%

O=C1c2cccnc2C(=O)C2C3C=CC(C3)C12 (stereo unspecified)
inactive: [1]; at 1.2 µM 12% | [1]; at 3.7 µM 35% | [2]; at 1.2 µM 16% | [2]; at 3.7 µM 20% | [2]; at 11.0 µM 43% | [3]; at 1.2 µM 30% | [4]; at 1.2 µM 12% | [4]; at 3.7 µM 32% | [4]; at 11.0 µM 65% | [5]; at 1.2 µM 31% | [5]; [17] 29% | [6]; at 1.2 µM 19% | [6]; at 3.7 µM 34% | [6]; [17] 37% | [7]; at 1.2 µM 20% | [7]; at 3.7 µM 44% | [8]; [17] 56% | [9]; at 1.2 µM 10% | [9]; at 3.7 µM 16% | [9]; at 11.0 µM 30% | [10]; [17] -31% | [10]; at 50.0 µM 45.5% | [11]; at 1.2 µM 9% | [11]; at 3.7 µM 30% | [11]; [17] 57% | [12]; at 1.2 µM 16% | [12]; at 3.7 µM 36% | [13]; at 1.2 µM 28% | [13]; at 3.7 µM 55% | [14]; at 1.2 µM 18% | [14]; at 3.7 µM 36% | [16]; at 1.2 µM 29%
active: [1]; at 11.0 µM 78% | [1]; at 33.0 µM 94% | [1]; at 100.0 µM 98% | [2]; at 33.0 µM 91% | [2]; at 100.0 µM 99% | [3]; at 3.7 µM 82% | [3]; at 11.0 µM 92% | [3]; at 33.0 µM 96% | [3]; at 100.0 µM 97% | [4]; at 33.0 µM 94% | [4]; at 100.0 µM 98% | [5]; at 3.7 µM 73% | [5]; at 11.0 µM 91% | [5]; at 33.0 µM 97% | [5]; [18] 96% | [5]; at 50.0 µM 99.4% | [5]; at 100.0 µM 94% | [6]; at 11.0 µM 87% | [6]; at 33.0 µM 98% | [6]; [18] 98% | [6]; at 50.0 µM 99.5% | [6]; at 100.0 µM 99% | [7]; at 11.0 µM 87% | [7]; at 33.0 µM 99% | [7]; at 100.0 µM 99% | [8]; [18] 98% | [8]; at 50.0 µM 99.2% | [9]; at 33.0 µM 75% | [9]; at 100.0 µM 97% | [10]; [18] 85% | [11]; at 11.0 µM 72% | [11]; at 33.0 µM 95% | [11]; [18] 98% | [11]; at 50.0 µM 98.4% | [11]; at 100.0 µM 99% | [12]; at 11.0 µM 78% | [12]; at 33.0 µM 97% | [12]; at 100.0 µM 99% | [13]; at 11.0 µM 92% | [13]; at 33.0 µM 98% | [13]; at 100.0 µM 99% | [14]; at 11.0 µM 75% | [14]; at 33.0 µM 93% | [14]; at 100.0 µM 98% | [15]; [17] 72% | [15]; [18] 98% | [15]; at 50.0 µM 99.2% | [16]; at 3.7 µM 76% | [16]; at 11.0 µM 91% | [16]; at 33.0 µM 96% | [16]; at 100.0 µM 97%

From PubChem BioAssay (NCI)
